Records with an inconclusive call do not appear. Active and inactive are the calls of the source. Rule for the calls: active = hit-call score of the fitted dose curve at least 0.9, where 1 is the maximum; inconclusive = response in the unintended direction; inactive = score below 0.9.

Cellular tumor antigen p53 (Homo sapiens), sequence (P04637 whole entry, looked up, the tested form may be a part): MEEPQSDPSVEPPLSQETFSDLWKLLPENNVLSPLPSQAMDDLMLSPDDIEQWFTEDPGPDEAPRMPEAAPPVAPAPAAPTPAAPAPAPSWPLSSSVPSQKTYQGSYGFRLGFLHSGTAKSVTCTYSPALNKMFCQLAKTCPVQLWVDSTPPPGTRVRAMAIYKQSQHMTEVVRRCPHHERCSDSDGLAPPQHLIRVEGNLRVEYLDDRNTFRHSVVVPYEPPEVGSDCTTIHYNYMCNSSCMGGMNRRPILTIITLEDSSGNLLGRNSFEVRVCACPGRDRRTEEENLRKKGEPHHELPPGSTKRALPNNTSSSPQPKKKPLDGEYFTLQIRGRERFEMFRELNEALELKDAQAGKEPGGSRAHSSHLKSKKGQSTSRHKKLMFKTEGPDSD

This test concerns the target Cellular tumor antigen p53 (Homo sapiens) (UniProt P04637). The test is described as follows: TOX21_p53_BLA_p2_ratio: Tox21 HCT-116 p53 Agonism Beta-lactamase Assay, Ratio, Phase 2 (AID 2283592). From the text: TOX21_p53_BLA_p2 is a cell-based, single-readout assay that uses HCT116, a human intestinal cell line, […] in a 1536-well plate.TOX21_p53_BLA_p2_ratio is an assay readout measuring reporter gene via receptor activity and designed using inducible reporter (beta lactamase induction) detected with GAL4 b-lactamase reporter gene. The signal is derived from the ratio of cleaved (ch2) to uncleaved (ch1) reporter gene substrate used as the measure of target activity.Data from the assay component TOX21_p53_BLA_p2_ratio was analyzed into 1 assay endpoint. This assay endpoint, TOX21_p53_BLA_p2_ratio, was analyzed in the positive analysis fitting direction relative to DMSO as the negative control and baseline of activity. Using a type of inducible reporter, gain-of-signal activity can be used to understand changes in the reporter gene as they relate to the gene TP53. Furthermore, this assay endpoint can be referred to as a primary readout, because this assay has produced multiple assay endpoints and this ratio serves a reporter gene function to understand target activity. To generalize the intended target to other relatable targets, this assay endpoint is annotated to the DNA binding intended target family, where the subfamily is tumor suppressor.
Thawing Method: Place 14 mL of pre-warmed thaw medium into a 15 mL of conical tub. Remove the vial of cells to be thawed from liquid nitrogen and thaw rapidly by placing at 37C in a water bath with gentle agitation for 1-2 minutes. Decontaminate the vial by wiping with 70% ethanol before opening in a biological safety cabinet. Transfer the vial contents drop-wise into 14 mL of thaw medium in a sterile 15-mL conical tub. Centrifuge cells at 900 rpm for 4 minutes and resuspend in thaw medium. Transfer contents to the T75 tissue culture flask containing Thaw Medium and place flask in a humidified 37C/5% CO2 incubator. Switch to growth medium at first passage.Propagation Method: Aspirate medium, rinse once in DPBS, add 0.25% Trypsin/EDTA and swirl to coat the cell evenly. Add an equal volume of Growth Medium to inactivate Trypsin after 2-3 minutes incubation at 37C. Centrifuge cells at 900 rpm for 4 minutes and resuspend in growth medium. Cell should be passage or fed at least twice a week.Assay Protocol: Harvest cells from culture in growth medium and resuspend in assay medium. 2.2 Dispense 4000 cells/5 uL/well into 1536-well black/clear bottom plates using a Multidrop dispenser. After the cells were incubated at 37C for 5 hours, 23 nL of compounds dissolved in DMSO were transferred to the assay plate by a PinTool resulting in a 217-fold dilution. Incubate the plates for 16 hours at 37C, 5% CO2. Add 1 uL of 6X LiveBLAzer FRET B/G (CCF4-AM) Substrate Mixture to each well using a BioRAPTR dispenser and incubate the plates at room temperature for 2 hours. Measure fluorescence intensity at 460 and 530 nm emission and 405 nm excitation by an Envision detector. Data is expressed as the ratio of 460nm/530nm emissions. Add 4 uL of Cell-titer Glo to each well using BioRAPTR and incubate the plates at room temperature for 2 hours. Measure fluorescence intensity by a VewLux plate reader.
As to `CC(=O)Oc1cc(C(C)C)c(OCCN(C)C)cc1C`, the outcome was inactive.
Same read-out and setting: next, `O=C(O)CCNC(=O)c1ccccc1`: “inactive”; `CCN(CC)C(=O)[C@]1(c2ccccc2)C[C@@H]1CN`: “inactive”; `COc1ccc2c(c1OC)C(=O)O[C@@H]2[C@H]1c2c(cc3c(c2OC)OCO3)CCN1C`: “inactive”.
The same measure, in the same setting: next, `O=C(O)c1cc2cc(Cc3cccnc3)ccc2o1`: “inactive”; `[K+]`: “inactive”; `C=Cc1ccccn1`: “inactive”.
Regarding `CC(C)c1ccccc1C(C)C`, the outcome was inactive.
In the case of `CCOCC(O)COc1ccc(NC(=O)CC[S+](C)C)cc1` (stereo not given), the outcome was inactive.
With `CCCCCCCCCCCCOCCCN`, the result was inactive.
Still for that read-out and setting: next, `O=C(OC1C[C@@H]2CC3C[C@H](C1)N2CC3=O)c1c[nH]c2ccccc12` (stereo not given in full): “inactive”; `CCCCCCCC/C=C\CCCCCCCC(=O)OC`: “inactive”; `NC(=O)OC[C@@H]1[C@H](NC(=O)/C(=N\OCC(=O)O)c2csc(N)n2)C(=O)N1S(=O)(=O)O`: “inactive”.
`CC(=O)c1ccc2ccc3ccccc3c2c1`: the AC50 (in general, the concentration at which the activity in the assay is half-maximal) was 85.8 µM (active).
Turning to `NC(CO)C(=O)NNCc1ccc(O)c(O)c1O` (stereo not given), the outcome was inactive.
In the case of `c1cnc2cc3c(cc2n1)C1CNCC3C1`, the result was inactive.
Take `CCN1CCN(C(=O)N[C@@H](C(=O)N[C@@H]2C(=O)N3C(C(=O)O)=C(CSc4nnnn4C)CS[C@H]23)c2ccc(O)cc2)C(=O)C1=O`: the outcome was inactive.
On the same count and under the same terms, next, `CCC(O)c1ccccc1` (stereo not given): “inactive”; `C=C1[C@H](CO)[C@@H](O)C[C@@H]1n1cnc2c(=O)[nH]c(N)nc21`: “inactive”.
In the case of `CN1CCC(=C2c3ccccc3CC(=O)c3sccc32)CC1`, the result was inactive.
On the same count and under the same terms, next, `CCCCc1ccc2nc(NC(=O)OC)[nH]c2c1`: “inactive”.
Still for that read-out and setting: under `CC1(C)Cc2cccc(N)c2O1` stands “inactive”; under `COCCOC(=O)CC#N`, “inactive”; under `Nc1c2c(nc3ccccc13)CCCC2O` (stereo not given), “inactive”.
Turning to `CO[C@H]1[C@@H](O)[C@H](N)[C@@H](O[C@H]2O[C@H]([C@H](C)N)CC[C@H]2N)[C@H](O)[C@@H]1N(C)C(=O)CN`, the outcome was inactive.
On the same count and under the same terms, next, `O=C(CS(=O)Cc1ccco1)NC/C=C\COc1cc(CN2CCCCC2)ccn1` (stereo not given): “inactive”; `NNc1nnc(NN)c2ccccc12`: “inactive”.
`CCCCCC(C)N` (stereo not given): the result was inactive.
Take `Cc1cnc(C)c(C)n1`: the result was inactive.
Consider `O=C[O][Al]([O]C=O)[O]C=O`, for which the outcome was inactive.
On to `CCCCCC(N)=O`, for which the outcome was inactive.
Same read-out and setting: under `CCCOCC(C)OCC(C)O` (stereo not given) stands “inactive”.
With `CC1(C)CO[C@@H](CC(=O)O)CN1`, the outcome was inactive.
`C1=CCC2CC=CC2C1` (stereo not given): the outcome was inactive.
On the same count and under the same terms, under `CC/C(=C(/CC)c1ccc(OP(=O)(O)O)cc1)c1ccc(OP(=O)(O)O)cc1` stands “inactive”; under `O=C(O)CCCCCCC(=O)O`, “inactive”; under `COc1ccc([C@@H]2CC(=O)c3c(O)cc(O[C@@H]4O[C@H](CO[C@@H]5O[C@@H](C)[C@H](O)[C@@H](O)[C@H]5O)[C@@H](O)[C@H](O)[C@H]4O)cc3O2)cc1O`, “inactive”.
Same read-out and setting: under `C1CCc2nnnn2CC1` stands “inactive”; under `NC(=O)Cc1cccc(C(=O)c2ccccc2)c1N`, “inactive”; under `CN(C)Cc1ccccc1`, “inactive”.

Source of the values: PubChem BioAssay (EPA / NIEHS).
